# Screening data (PubChem)
# Sfp PPTase inh = blocks B. subtilis Sfp PPTase activity. Potency, µM, without a hit: largest response in the series, negative = inhibition, most hits filed as inhibitors. Q9F4F7. actives 3.5% (n = 310,000). Biochemical Sfp PPTase activity, qHTS;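 note: the enzyme is Sfp with the accession as filed and its product quenches rhodamine fluorescence; 0% = enzyme reaction without inhibitor and -100% = no enzyme wells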
#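 Fluorescence-quenching assay with 15 nM Sfp, 5 uM rhodamine-CoA and 12.5 uM BHQ-2-labelled ybbR peptide in pH 7.6 Hepes/MgCl2 buffer. Enzyme was pre-incubated with compound for 15 min at room temperature. Rate was taken from the 30-min fluorescence change (525/598 nm).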
# BAZ2B block = inhibitors of human BAZ2B bromodomain | Potency, µM (doses to about 114 µM), without a hit: top-dose activity change, negative = inhibition, most hits filed as inhibitors | AlphaScreen BAZ2B-H3K14Ac peptide displacement | AID 504333 | actives 4.4% (n = 360,000) | Q9UIF8; note: % is set by controls: 0 for no effect and ±100 for the full control effect; nearly all actives have a fitted effect of over 60% in size
# Target sequence (Q9UIF8 whole entry, looked up): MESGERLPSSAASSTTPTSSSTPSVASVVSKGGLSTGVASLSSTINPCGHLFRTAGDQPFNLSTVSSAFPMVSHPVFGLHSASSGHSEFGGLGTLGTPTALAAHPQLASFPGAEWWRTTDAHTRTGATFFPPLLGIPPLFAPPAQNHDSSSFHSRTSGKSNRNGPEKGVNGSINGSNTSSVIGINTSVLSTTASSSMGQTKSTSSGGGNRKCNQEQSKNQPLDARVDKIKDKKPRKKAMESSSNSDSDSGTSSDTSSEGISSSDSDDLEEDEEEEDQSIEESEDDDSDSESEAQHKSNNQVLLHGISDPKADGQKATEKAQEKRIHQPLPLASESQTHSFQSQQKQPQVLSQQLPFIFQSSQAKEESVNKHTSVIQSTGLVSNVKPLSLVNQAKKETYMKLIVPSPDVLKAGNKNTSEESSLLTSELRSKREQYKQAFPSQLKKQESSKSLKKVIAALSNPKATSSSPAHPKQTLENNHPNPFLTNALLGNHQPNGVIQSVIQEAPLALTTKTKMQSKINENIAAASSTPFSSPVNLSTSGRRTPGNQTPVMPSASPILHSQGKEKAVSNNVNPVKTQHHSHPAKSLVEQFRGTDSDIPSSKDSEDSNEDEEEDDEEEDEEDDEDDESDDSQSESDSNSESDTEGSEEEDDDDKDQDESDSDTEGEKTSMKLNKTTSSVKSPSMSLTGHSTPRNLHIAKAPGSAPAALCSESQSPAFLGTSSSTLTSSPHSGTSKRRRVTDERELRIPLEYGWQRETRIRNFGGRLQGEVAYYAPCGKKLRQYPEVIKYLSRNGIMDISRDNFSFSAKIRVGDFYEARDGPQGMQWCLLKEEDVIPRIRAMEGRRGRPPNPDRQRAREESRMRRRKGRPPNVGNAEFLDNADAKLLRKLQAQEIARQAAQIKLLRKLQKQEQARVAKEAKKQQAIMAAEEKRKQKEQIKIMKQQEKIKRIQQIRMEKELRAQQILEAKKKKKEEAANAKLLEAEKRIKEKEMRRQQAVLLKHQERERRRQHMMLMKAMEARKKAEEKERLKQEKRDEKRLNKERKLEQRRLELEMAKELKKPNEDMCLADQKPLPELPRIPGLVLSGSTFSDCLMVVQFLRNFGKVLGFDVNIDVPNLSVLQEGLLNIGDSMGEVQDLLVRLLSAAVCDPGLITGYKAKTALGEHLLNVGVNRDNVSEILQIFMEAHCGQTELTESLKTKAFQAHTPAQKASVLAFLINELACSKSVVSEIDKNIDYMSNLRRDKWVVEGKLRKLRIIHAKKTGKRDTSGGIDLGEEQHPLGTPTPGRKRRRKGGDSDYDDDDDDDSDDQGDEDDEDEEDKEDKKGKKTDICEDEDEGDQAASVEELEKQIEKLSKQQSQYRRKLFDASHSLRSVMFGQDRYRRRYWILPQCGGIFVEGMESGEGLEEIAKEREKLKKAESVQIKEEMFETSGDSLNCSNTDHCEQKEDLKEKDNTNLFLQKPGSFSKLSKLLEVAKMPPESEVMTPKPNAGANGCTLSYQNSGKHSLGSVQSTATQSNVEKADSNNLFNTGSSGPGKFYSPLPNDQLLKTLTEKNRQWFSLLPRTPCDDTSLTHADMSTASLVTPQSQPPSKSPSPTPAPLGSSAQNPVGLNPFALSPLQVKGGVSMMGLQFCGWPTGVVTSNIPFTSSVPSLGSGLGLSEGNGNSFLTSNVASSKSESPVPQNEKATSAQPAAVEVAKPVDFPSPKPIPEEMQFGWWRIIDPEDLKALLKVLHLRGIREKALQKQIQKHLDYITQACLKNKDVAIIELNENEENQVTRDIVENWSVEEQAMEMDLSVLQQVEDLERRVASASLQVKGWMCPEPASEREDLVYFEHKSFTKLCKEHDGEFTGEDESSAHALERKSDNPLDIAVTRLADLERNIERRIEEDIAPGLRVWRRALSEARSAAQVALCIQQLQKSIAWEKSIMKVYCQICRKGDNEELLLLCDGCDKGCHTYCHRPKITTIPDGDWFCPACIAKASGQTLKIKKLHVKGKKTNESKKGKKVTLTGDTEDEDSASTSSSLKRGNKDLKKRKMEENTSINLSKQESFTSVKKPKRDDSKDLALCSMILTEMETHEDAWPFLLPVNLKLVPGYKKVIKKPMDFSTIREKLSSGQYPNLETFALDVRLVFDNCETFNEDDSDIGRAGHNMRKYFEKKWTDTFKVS
#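 Protein-peptide AlphaScreen: BAZ2B 50 nM, b-H3K14Ac 50 nM, 1x PBS pH 7.4 + 0.01% Tween-20. Preincubation 30 min RT; cpd 30 min RT (top 110 uM); beads 20 min RT, light-protected.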
# G9a inh = inhibitors of human histone lysine methyltransferase G9a. Q96KQ7. G9a H3K9 monomethylation, AlphaScreen, 2 h. Potency, µM (titrated, usually from 102 µM), inactives show at the highest dose activity, negative = inhibition, actives largely listed as inhibitors. actives 8.8% (n = 350,000). AID 504332; note: % is set by controls: 0 for no effect and ±100 for the full control effect; nearly all actives have a fitted effect of over 75% in size
#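 Using a bead-based AlphaScreen, monomethylated H3K9 product from 2 h room-temperature reactions (G9a 20 nM, peptide 500 nM, SAM 20 uM) was detected with 0.5 ug/mL rabbit anti-H3K9me1 antibody.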
# JMJD2A Tudor inh = blocks the human JMJD2A Tudor domain | O75164 | actives 4.4% (n = 390,000) | AlphaScreen JMJD2A-Tudor / H3K4me3 peptide binding | AID 504339 | Potency, µM (doses to about 114 µM), inactives show at the top dose activity change, negative = inhibition, most hits filed as inhibitors; note: % is set by controls: 0 for no effect and ±100 for the full control effect; nearly all actives have a fitted effect of over 50% in size
# HP1b chromo inh = HP1-beta chromodomain-methylated histone interaction inhibition; P83916; AlphaScreen HP1-beta / biotin-H3K9me3 peptide binding; Potency, µM (doses to about 114 µM), without a hit: at the highest dose activity change, negative = inhibition, usual class: inhibitors; actives 0.56% (n = 390,000); AID 540317; note: nearly all actives have a fitted effect of over 70% in size
#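 HP1-beta protein (50 nM final) preincubated 30 min at room temperature with biotinylated H3(1-18)K9me3 peptide (50 nM) in PBS pH 7.4, 0.01% Tween-20, then compound added for 30 min. AlphaScreen streptavidin donor/nickel chelate acceptor beads (10 ug/mL final), 30 min dark, luminescence read.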
# The depositor's hits bear a star; ? = inconclusive; · = no result given; [ ] = remark or other dose. Hits are enriched below; roughly 12% of the tested compounds scored in any of these assays. Calls come from the whole dose curve; as a rule, active = well fitted curve in the direction sought with a large enough effect; inconclusive = small, poorly fitted or top-dose-only effect, or another doubt; inactive = no such curve, though single readings can be large; an effect the other way counts as inactive or inconclusive. Potency is the fitted concentration of half-maximal effect.
SMILES,Sfp PPTase inh,BAZ2B block,G9a inh,JMJD2A Tudor inh,HP1b chromo inh
CCOC(=O)C1CCN(C(=O)c2cc3ccc4cccnc4c3[nH]2)CC1,·,5.7%[57.1 µM],-24.5%[59 µM],-14.6%,29.2%
COc1cc2nc(Nc3ccc(C)c(C)c3)nc(N)c2cc1OC,?,?,-7.9%,?,6.9%
COC(=O)c1ccc2nc(C)cc(Nc3ccc(N(C)C)cc3)c2c1,-5.8%,39.8µM*,50.1µM*,?,-5.1%
NC(=O)CC(NC(=O)Cc1ccc(Br)cc1)c1ccc(N2CCC(N3CCCCC3)CC2)c([N+](=O)[O-])c1 (centres undefined),13.7%,-34.0%,56.2µM*,-20.3%,25.3%
O=[N+]([O-])c1cccnc1-n1cnc2ccccc21,10µM*,-10.5%,44.7µM*,-5.5%,20.7%
NC(=Nc1ccc(Cl)cc1)c1ccccc1,21.4%,-10.7%,3.9%,-8.3%,23.3%
Cc1ccc(C(=O)NNC(=O)c2ccc(Br)s2)cc1S(=O)(=O)N1CCOCC1,·,-1.6%,6.3%[12.7 µM],-5.8%,46.3%
CCN1CCN(c2ncnc3c2sc2nc(N4CCOCC4)c4c(c23)CCC4)CC1,11.4%,-22.9%,?,-6.8%,13.8%
CCC[C@@H](CN[C@@H](CNC)[C@H](C)CC)NCC1CCC(C(C)(C)C)CC1 (some centres undefined),14.9%,-3.8%,-25.5%,-31.2%,63.5%
COc1ccc(Cn2c(SCc3cc(C)ccc3C)nc3cc(OC)c(OC)cc3c2=N)cc1,3.16µM*,?,?,?,-19.1%
C=CCn1c(C)cc(C(=O)CSc2nc3ccccc3c(=O)[nH]2)c1C,?,?,50.1µM*,-9.2%[11.4 µM],-23.9%
COc1cccc(Cn2c(=O)c(-c3cccs3)nc3cnc(N4CCOCC4)nc32)c1,-0.5%,·,1.6%[0.501 µM],·,·
Cc1ccccc1/C=N/n1c(-c2ccccn2)n[nH]c1=S,35.5µM*,8.91µM*,0.891µM*,3.16µM*,-16.0%
O=C(CCSc1ccccc1)NCCSCc1ccco1,50.1µM*,4.6%,9.3%,-19.5%[57.1 µM],13.1%
CCc1ccc(C(=O)Cn2ccsc2=N)cc1,8.6%,?,50.1µM*,-22.6%,4.9%
CCOC(=O)c1cc(-c2ccc(C)cc2)n(CC(=O)Nc2ccc(OC)cc2OC)c1C,·,2.2%,3.4%[59 µM],-9.1%,30.0%
COc1ccc(Nc2nc(NN)nc(C)c2[N+](=O)[O-])cc1,2.0%,?,?,?,-16.8%
O=S(=O)(Nc1ccc(S(=O)(=O)N2CCCCCC2)cc1)c1cccs1,10.5%,3.5%,7.0%[12.7 µM],-5.0%,13.9%
O=S(=O)(c1cccc(-c2n[nH]c(=S)n2Cc2ccccc2)c1)N1CCOCC1,-25.7%,-16.1%,·,20µM*,20.6%
CS(=O)(=O)N1CCCC(C(=O)NCCN2CCC(Cc3ccccc3)CC2)C1 (centres undefined),8.0%,5.0%,-8.1%[59 µM],-5.2%,20.7%
COc1ccc(CNC2c3ccccc3-c3ccccc32)cc1OC,16.1%,-28.0%,?,-19.4%,-2.8%
Cc1ccc(C(=O)Nc2ccc(Oc3ccc(C(=O)O)c(C(=O)O)c3)cc2)cc1C,3.1%,-12.6%,?,79.4µM*,29.5%
Cn1c(C(=O)N2CCOCC2)cnc1Sc1ncc(C(F)(F)F)cc1Cl,-7.5%,?,2.9%,-3.6%,21.5%
Nc1cnccc1C(=O)O,25.1µM*,?,?,?,22.9%
Cc1cc(C)n(C(=O)CSc2nnc(SCC(=O)n3nc(C)cc3C)s2)n1,-15.2%,22.4%,79.4µM*,-26.4%,24.6%
SMILES,Sfp PPTase inh,BAZ2B block,G9a inh,JMJD2A Tudor inh,HP1b chromo inh
COC(=O)c1cccc2c1NC(=O)C2=O,11.3%,-2.1%,1.1%,-2.1%,38.6%
COc1cccc(CSc2nc3sc(C)c(C)c3c(=O)n2Cc2ccco2)c1,?,2.3%,?,-24.1%,10.9%
FC(F)(F)c1ccccc1NC(=S)N1CCc2ccccc2C1,18.5%,-16.5%,-9.1%,-11.5%,44.8%
C=CC#CC[N+]1(CC#Cc2ccccc2)CCOCC1,?,?,?,39.8µM*,35.5µM*
Cc1nn2c(CN(C(=O)c3ccco3)c3ccccc3)nnc2c2ccccc12,·,·,·,-10.1%,41.7%
CC(C)(C)SCCNS(=O)(=O)c1ccc(Cl)cc1,9.4%,-1.1%,35.7%[12.7 µM],17.8µM*,-14.1%
COC(=O)CN1CCN(C(c2ccccc2)c2ccccc2)CC1,-4.5%,7.8%,56.2µM*,-23.1%,27.6%
COc1ccccc1OCCC(=O)OCC(=O)c1c(N)n(C)c(=O)n(C)c1=O,6.2%,?,50.1µM*,-21.7%,35.3%
CC(=O)OCCNc1cc(N2CCN(C)CC2)c2noc3c2c1C(=O)c1ccccc1-3,3.9%,39.8µM*,?,50.1µM*,-11.8%
Cc1cc(C)n(-c2cc(O)c(-n3nc(C)cc3C)cc2O)n1,-6.3%,-16.4%,28.2µM*,22.4µM*,?
S=c1[nH]ccn1-c1cccc(Cl)c1Cl,-20.0%,-6.9%,5.62µM*,15.8µM*,44.6%
CCN(CCO)c1ncnc2c1sc1nc(C(C)C)c3c(c12)CC(C)(C)OC3,13.2%,8.0%,-15.7%[59 µM],-13.5%,5.5%
COc1cccc(NC(=O)Cc2ccc3ccccc3c2)c1,3.9%,10.1%,·,4.0%,41.9%
CCOC(=O)c1c(C)sc(-c2c(-c3cccc(Cl)c3)[nH]c3c2c(=O)n(C)c(=O)n3C)c1O,·,?,?,?,22.5%
O=C(Nc1cccc(Cl)c1)c1cc(-c2ccco2)on1,-3.5%,-2.3%,?,-15.8%,-6.3%
COCCn1nnnc1CN1CCC(C)CC1,12.9%,12.1%,9.2%[59 µM],-14.5%,87.5%
COc1ccc(N2CCN(C(=O)c3cccc(Cn4cc(Cl)cn4)c3)CC2)cc1,-20.6%,?,17.8µM*,?,-25.5%
O=C(O)c1cccc(N/N=C/c2ccc(-c3ccccc3)cc2)c1,-9.9%,·,25.1µM*,-29.0%,15.3%
COc1ccc(CN2CCN(CCCCOc3ccc(Cl)cc3)CC2)c(OC)c1OC,89.1µM*,17.8µM*,14.1µM*,6.31µM*,?
CCOC(=O)C1=C(C)NC(C)=C(C(=O)OCC)C1C(=O)OCC(=O)NC1CCCCC1,·,·,·,0.7%,32.1%
Cc1ccc(-c2nc(CS(=O)CC(=O)NC3CCC(C)CC3)c(C)o2)cc1 (centres undefined),?,-24.5%,50.1µM*,-23.9%,3.4%
Cc1ccc(-n2cc(C(=O)OCc3ccc(F)c(F)c3)c3ccccc3c2=O)cc1,·,7.0%,7.5%[59 µM],-5.8%,25.5%[57 µM]
COc1ccccc1-n1c(CNC(=O)c2cccs2)n[nH]c1=S,5.6%,-17.1%,?,?,12.8%
